Molecules are shown by their SMILES. This is part of a sample that, as a whole, favours compounds with a hit. Of some 83,000 tested, about 20% had one in any assay.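 48-hour exposure, single concentration, 96-well plates; percent growth endpoint where 0 means no net growth. Active: below 10.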 Unmarked numbers belong to inactive results. Active and inactive are the calls of the source.

Holding throughout (experiment): NCI-60 one-dose screen, 48 h (100 = growth as untreated, 0 = no growth, -100 = all killed)
Assay [1] deals with 786-0 renal. Particulars: 10 µM unless noted.
The test system of assay [2] is DU-145 prostate. Particulars: 10 µM unless noted.
In assay [3] the test system is MDA-MB-231 breast. The conditions noted are these: 10 µM unless noted.
For assay [4], the system named is SF-268 CNS. Particulars: 10 µM unless noted.
Assay [5] deals with SF-539 CNS. Particulars: 10 µM unless noted.
The subject of assay [6] is M14 melanoma. The conditions noted are these: 10 µM unless noted.
The subject of assay [7] is HCT-15 colon. The conditions noted are these: 10 µM.
Assay [8] concerns SNB-19 CNS. Particulars: 10 µM unless noted.
In assay [9] the test system is UACC-62 melanoma. Particulars: 10 µM unless noted.
Assay [10] has as its system SN12C renal. The conditions noted are these: 10 µM unless noted.
Assay [11] deals with ACHN renal. The conditions noted are these: 10 µM unless noted.
The subject of assay [12] is MOLT-4 leukemia. The conditions noted are these: 10 µM.
The subject of assay [13] is OVCAR-8 ovarian. The conditions noted are these: 10 µM unless noted.
Assay [14] concerns SK-OV-3 ovarian. The conditions noted are these: 10 µM unless noted.
Assay [15] has as its system NCI/ADR-RES ovarian. The conditions noted are these: 10 µM unless noted.
Assay [16] concerns T-47D breast. The conditions noted are these: 10 µM unless noted.
Assay [17] concerns SW-620 colon. Particulars: 10 µM unless noted.
Assay [18] has as its system HCT-116 colon. Particulars: 10 µM unless noted.
In assay [19] the test system is KM12 colon. The conditions noted are these: 10 µM unless noted.
Assay [20] concerns MDA-MB-435 melanoma. Particulars: 10 µM unless noted.

As for `NC(Cc1ccc2c(c1)OCO2)c1ccc2c(c1)OCO2` (centres undefined), the growth in assay [1] was 98.5%; in assay [2], 116%; in [3], 107%; in assay [4] it was 103%; in assay [5], 114%; in [6], 102%. For the same compound, the growth in assay [7] is 115%; in assay [8] it was 93.6%; in assay [9], 92.6%; in assay [10], 94%; in assay [11], 108%; in [12], 107%. The growth in assay [13] is 102%; in assay [14], 108%; in assay [15], 107%; in [16] it was 113%; in assay [17] it was 101%; in assay [18], 95.5%. The growth in [19] was 109%.

With `[Cl][Hg][n]1cnc2c(Cl)c(Cl)c(Cl)cc21`, the growth was 112% in [1]; 100% in assay [2]; 108% in [3]; 88% in [4]; 101% in assay [5]; 94.5% in assay [6]. The growth in [7] was 100%; in assay [8], 102%; in assay [9] it was 86.5%; in [10], 102%; in assay [11] it was 97.9%; in assay [12] it was 107%. In addition, the growth in [13] is 101%; in [14] it was 113%; in assay [15], 104%; in assay [16], 72.2%; in assay [20] it was 107%; in [17] it was 114%. Also, the growth was 103% in assay [18] and 97.8% in assay [19].

Consider `ClCCN(CCCl)c1nc(Cl)c(C2CC(c3ccccc3)=NN2c2ccccc2)s1` (centres undefined), for which the growth in assay [1] was 91.7%; in assay [2] it was 99.7%; in assay [3] it was 88.1%; in assay [4] it was 88.9%; in assay [5], 102%; in [6], 92.4%. For the same compound, the growth in [7] was 101%; in assay [8] it was 79.9%; in assay [9], 60.9%; in assay [10] it was 90.4%; in assay [11], 89.6%; in [12], 75.4%. The growth in assay [13] was 90.3%; in assay [14] it was 82.9%; in assay [15], 103%; in assay [16], 66.3%; in assay [20], 103%; in assay [17], 86%. In addition, the figures for the growth in assay [18] and in assay [19] were 78.3% and 98.3%, respectively.

As to `C[C@]12CC[C@@H]3C4=C(CC[C@H]3[C@@H]1CC[C@@H]2O)CC(=O)CC4`, the growth in assay [1] was 106%; in assay [2], 116%; in assay [3] it was 103%; in assay [4], 99.7%; in assay [5], 103%; in assay [6] it was 107%. Also, the growth was 100% in assay [7]; 95.2% in assay [8]; 83.3% in [9]; 99.5% in [10]; 104% in assay [11]; 89% in [12]. The growth in assay [13] is 101%; in [14], 114%; in [15], 95.8%; in assay [16], 95.4%; in assay [20] it was 103%; in assay [17] it was 102%. In addition, the growth in assay [18] was 102%; in assay [19], 107%.

In the case of `C#CC1(O)CCC2(C)C(CCC3C4CCC(=O)C4(C)CCC32)C1` (centres undefined), the growth was 97.4% in assay [1]; 109% in assay [2]; 101% in [3]; 97.9% in assay [4]; 97.2% in assay [5]; 102% in assay [6]. The growth in assay [7] is 97.5%; in assay [8], 95%; in assay [9], 88.7%; in assay [10] it was 101%; in assay [11], 97.8%; in [12], 97.3%. Moreover, the growth is 97.6% in assay [13]; 97.6% in [14]; 96.4% in assay [15]; 96.1% in [16]; 101% in assay [20]; 103% in assay [17]. Besides, the growth in [18] was 92.3%; in [19] it was 102%.

With `c1ccc(-c2ccc3ccccc3[o+]2)cc1`, the growth in [1] is 106%; in [2] it was 98.9%; in assay [3] it was 65%; in assay [4] it was 88.7%; in assay [5], 101%; in assay [6] it was 96.8%. The growth in assay [7] was 107%; in [8], 93.3%; in assay [9], 73.1%; in assay [10] it was 90.2%; in assay [11] it was 91.6%; in [12], 79%. In addition, the growth in assay [13] is 96.6%; in assay [14], 89.4%; in [15], 92.5%; in [16], 75.6%; in [20] it was 101%; in assay [17] it was 92%. In addition, the growth in assay [18] is 95.7%; in assay [19] it was 91.8%.

Take `C/C(=C\c1cc(C(F)(F)F)n(-c2ccc(N)cc2)n1)[C@@H]1C[C@@H]2O[C@]2(C)CCC[C@H](C)[C@H](O)[C@@H](C)C(=O)C(C)(C)[C@@H](O)CC(=O)O1`: the growth in assay [1] was 8.49% (active); in [2], -23.9% (active); in assay [3], 0.97% (active); in [4], 6.48% (active); in assay [5], -18.5% (active); in assay [6], -14.3% (active). The growth in [7] was 9.88% (active); in assay [8], 21.1%; in [9], 26.8%; in assay [10], 23.1%; in [11], 31.9%; in [12], 4.35% (active). In addition, the growth in assay [13] was 0.138% (active); in assay [14], 2.26% (active); in assay [15], 7.67% (active); in [16] it was 12.8%; in [20], -22.6% (active); in [17], 26.5%. Also, the growth is 5.82% (active) in assay [18] and 5.68% (active) in assay [19].

Take `O=C(O)c1[nH]c(=O)[nH]c(=O)c1F`: the growth in assay [1] was 105%; in [2] it was 96.6%; in [3], 108%; in assay [4] it was 86.7%; in [5] it was 82.5%; in [6], 86.6%. For the same compound, the growth in assay [7] is 93.6%; in assay [8], 91.4%; in [9] it was 79.6%; in [10] it was 96.3%; in [11] it was 77%; in assay [12], 49.7%. Moreover, the growth in assay [13] is 81.7%; in assay [14], 112%; in assay [15], 95%; in assay [16], 104%; in assay [20], 74.7%; in [17], 72.7%. The growth in assay [18] was 79.3%; in assay [19], 69.3%.

Values taken from PubChem BioAssay (NCI).
